In PubChem BioAssay one finds z-score and composite z-score data, which are given here for nine compounds.

Test [1] in a line: optical density shifts of acrAB sulA E. coli – strain DRC41, OD650, 48 h, E. coli filamentation inducer project, primary screen (AID 1152).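 Also: E. coli MC1000 strain DRC41 lacking acrAB efflux pump and sulA.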 As to conditions: higher = more signal, called active from +8 up or from −8 down.
Test [2] is described as follows: probe aLefty1 binding on compound microarray – biochemical, small-molecule microarray, 635/667 nm fluorescence, primary screen (AID 1153).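 Also: score merges spot fluorescence with signal-to-noise ratio from the scanned slide images.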 As to conditions: higher = more signal.
Test [3] can be described thus: plasmodial surface anion channel blockers, osmotic lysis – cell-based, P. falciparum Indochina, OD700, 1 h, primary screen (AID 1154). Conditions: P. falciparum Indochina infected RBC osmotic lysis, higher = more signal, called active from +8 up or from −8 down.
The nature of test [4]: plasmodial surface anion channel blockers, osmotic lysis – cell-based, P. falciparum Indochina, OD700, 2 h, primary screen (AID 1155).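 Also: lysis reports solute entry through the parasite surface anion channel PSAC.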 Conditions: P. falciparum Indochina infected erythrocytes, higher = more signal, called active from +8 up or from −8 down.
Test [5] in a line: changes in parasitized red cell lysis, either direction – P. falciparum Indochina, OD700, 3 h, PSAC antagonist project, primary screen (AID 1156). Conditions: P. falciparum-infected erythrocytes, osmotic lysis, higher = more signal, called active from +8 up or from −8 down.
Test [6] is described as follows: plasmodial surface anion channel blockers, osmotic lysis – cell-based, P. falciparum Indochina, OD700, 18 h, primary screen (AID 1157). Conditions: P. falciparum Indochina infected erythrocytes, osmotic lysis OD700, 18 h; higher = more signal, called active from +8 up or from −8 down.
A short description of test [7]: S6 kinase pathway phospho-S6 level changes – cell-based, A549, cytoblot, luminescence, serum-stimulated, primary screen (AID 1158).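 Also: serum-stimulated A549 lung adenocarcinoma cells; signal is phosphorylated S6 detected by cytoblot immunostaining with HRP secondary.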 As to conditions: 5 h, higher = more signal.
Test [8] deals with NADPH oxidase 2 (Homo sapiens) (UniProt P04839). The test is described as follows: compounds shifting NOX2 Amplex Red fluorescence – cell-based, HEK293-NOX2, PMA-stimulated, NOX inhibitor project, primary screen (AID 1159). Also: test concentration not given here. Conditions: 45 min, higher = more signal, called active from +8 up or from −8 down.
NADPH oxidase 2 (Homo sapiens), sequence (P04839 whole entry, looked up): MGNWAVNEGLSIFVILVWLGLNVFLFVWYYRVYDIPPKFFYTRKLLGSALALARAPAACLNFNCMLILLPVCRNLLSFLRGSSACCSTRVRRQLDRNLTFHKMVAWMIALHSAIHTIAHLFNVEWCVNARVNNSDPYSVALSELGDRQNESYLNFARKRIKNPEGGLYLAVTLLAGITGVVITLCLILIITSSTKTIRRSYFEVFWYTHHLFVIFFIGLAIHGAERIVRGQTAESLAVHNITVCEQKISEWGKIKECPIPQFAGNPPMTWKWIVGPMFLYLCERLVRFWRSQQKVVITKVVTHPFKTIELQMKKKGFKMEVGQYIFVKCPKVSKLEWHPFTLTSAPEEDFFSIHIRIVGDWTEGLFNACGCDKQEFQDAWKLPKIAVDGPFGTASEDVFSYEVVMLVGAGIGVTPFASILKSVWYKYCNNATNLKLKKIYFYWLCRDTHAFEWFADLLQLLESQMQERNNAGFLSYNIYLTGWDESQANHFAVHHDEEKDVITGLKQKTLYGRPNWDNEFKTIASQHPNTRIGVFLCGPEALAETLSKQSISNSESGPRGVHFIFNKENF
In test [9] the target is NADPH oxidase 4 (Homo sapiens) (UniProt Q9NPH5). Put plainly: compounds shifting NOX4 Amplex Red fluorescence – cell-based, HEK293-NOX4, tetracycline-induced, NOX inhibitor project, primary screen (AID 1160). As to conditions: HEK293-NOX4, Amplex Red H2O2 fluorescence, 45 min; higher = more signal, called active from +8 up or from −8 down.
NADPH oxidase 4 (Homo sapiens), sequence (Q9NPH5 whole entry, looked up): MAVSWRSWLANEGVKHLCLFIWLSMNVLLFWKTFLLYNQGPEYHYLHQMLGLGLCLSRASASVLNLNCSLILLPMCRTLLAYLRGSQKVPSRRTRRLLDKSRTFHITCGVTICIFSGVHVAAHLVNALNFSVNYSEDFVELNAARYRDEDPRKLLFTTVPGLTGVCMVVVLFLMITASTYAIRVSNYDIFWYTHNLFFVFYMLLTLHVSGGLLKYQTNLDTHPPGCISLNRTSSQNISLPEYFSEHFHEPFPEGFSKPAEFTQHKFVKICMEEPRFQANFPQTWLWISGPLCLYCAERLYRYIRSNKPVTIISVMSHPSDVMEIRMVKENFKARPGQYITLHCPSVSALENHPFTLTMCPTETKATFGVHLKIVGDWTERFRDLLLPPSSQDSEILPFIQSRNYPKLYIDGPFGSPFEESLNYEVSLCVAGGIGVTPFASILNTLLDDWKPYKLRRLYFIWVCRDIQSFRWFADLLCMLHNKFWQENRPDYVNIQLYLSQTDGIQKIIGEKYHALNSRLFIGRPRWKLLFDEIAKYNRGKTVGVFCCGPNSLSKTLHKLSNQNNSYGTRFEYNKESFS
The target of test [10] is NADPH oxidase 5 (Homo sapiens) (UniProt Q96PH1). Put plainly: compounds shifting NOX5 Amplex Red fluorescence – cell-based, HEK293-NOX5, NOX inhibitor project, primary screen (AID 1161). As to conditions: HEK293-NOX5, ionomycin, 45 min, higher = more signal.
NADPH oxidase 5 (Homo sapiens), sequence (Q96PH1 whole entry, looked up): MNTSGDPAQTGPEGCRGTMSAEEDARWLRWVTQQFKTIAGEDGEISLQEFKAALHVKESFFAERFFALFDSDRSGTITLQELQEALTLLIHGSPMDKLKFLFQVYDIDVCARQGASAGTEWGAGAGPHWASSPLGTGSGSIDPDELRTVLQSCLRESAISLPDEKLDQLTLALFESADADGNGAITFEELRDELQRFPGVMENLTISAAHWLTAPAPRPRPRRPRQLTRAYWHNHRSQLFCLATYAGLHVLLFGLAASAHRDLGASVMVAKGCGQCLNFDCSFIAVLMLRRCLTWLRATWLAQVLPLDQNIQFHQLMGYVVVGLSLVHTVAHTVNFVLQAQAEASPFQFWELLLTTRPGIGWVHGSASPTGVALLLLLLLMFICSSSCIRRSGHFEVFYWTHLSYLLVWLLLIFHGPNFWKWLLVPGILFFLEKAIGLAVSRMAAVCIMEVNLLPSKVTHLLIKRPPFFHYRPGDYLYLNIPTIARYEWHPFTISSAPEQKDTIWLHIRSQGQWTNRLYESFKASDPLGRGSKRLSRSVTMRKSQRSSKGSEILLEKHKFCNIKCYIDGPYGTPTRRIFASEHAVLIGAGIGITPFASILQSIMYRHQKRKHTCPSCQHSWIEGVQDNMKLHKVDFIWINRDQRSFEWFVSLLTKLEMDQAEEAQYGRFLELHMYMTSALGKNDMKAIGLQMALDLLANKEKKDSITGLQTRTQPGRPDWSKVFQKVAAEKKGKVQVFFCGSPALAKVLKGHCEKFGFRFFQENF
Test [11] in a line: compound effects on lung adenocarcinoma cell viability – A549, calcein-AM fluorescence, 48 h, basal, profiling panel (AID 1162). Also: test concentration not given here. Conditions: higher = more signal.
A short description of test [12]: compound effects on differentiated 3T3-L1 adipocyte viability – cell-based, 3T3-L1 adipocytes, calcein-AM fluorescence, 48 h, basal, profiling panel (AID 1163). Also: test concentration not given here. As to conditions: 3T3-L1 adipocytes viability, higher = more signal.
Test [13] in a line: compound effects on hepatocellular carcinoma cell viability – HepG2, calcein-AM fluorescence, 48 h, basal, profiling panel (AID 1164). Also: test concentration not given here. As to conditions: higher = more signal.
A short description of test [14]: compound effects on multiple myeloma cell viability – MM1S, calcein-AM fluorescence, 48 h, basal, profiling panel (AID 1165). Also: test concentration not given here. Conditions: higher = more signal.
A short description of test [15]: calcein-AM signal in unstimulated myeloma cells – cell-based, calcein-AM fluorescence, 48 h, PK04 Diversity Set, profiling panel (AID 1166).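 Also: cells grown under basal conditions without added stimulus; test concentration not given here.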 As to conditions: RPMI8226 myeloma viability, higher = more signal.
Test [16] in a line: JC-1 mitochondrial signal, unstimulated HepG2 cells – cell-based, JC-1 fluorescence, 24 h, 100 nL compound, profiling panel (AID 1167). Also: test concentration not given here. Conditions: HepG2 mitochondrial potential, higher = more signal.
A short description of test [17]: JC-1 mitochondrial signal, unstimulated adipocytes – cell-based, JC-1 fluorescence, 3T3-L1 adipocytes, 24 h, 100 nL compound, profiling panel (AID 1168). Also: test concentration not given here. Conditions: JC-1 mitochondrial fluorescence, higher = more signal, called active from +8 up or from −8 down.
Test [18] is described as follows: JC-1 mitochondrial signal, unstimulated myeloma cells – cell-based, JC-1 fluorescence, RPMI8226, 24 h, 100 nL compound, profiling panel (AID 1169). Also: test concentration not given here. Conditions: JC-1 mitochondrial potential fluorescence, higher = more signal.
A short description of test [19]: JC-1 mitochondrial signal, unstimulated MM1S myeloma – cell-based, JC-1 fluorescence, 24 h, 100 nL compound, profiling panel (AID 1170). Also: test concentration not given here. Conditions: MM1S mitochondrial potential, higher = more signal.
Test [20] is described as follows: resazurin metabolic signal in A549 cells – cell-based, resazurin fluorescence, 24 h, PK04 Diversity Set, profiling panel (AID 1171). Also: test concentration not given here. Conditions: A549 viability, higher = more signal, called active from +8 up or from −8 down. A general note: Alamar Blue is a resazurin reagent that responds to reducing activity.

Active and inactive are the calls of the source.

With `CCc1cccc(NC(=O)O[C@H]2[C@H](OC(=O)Nc3ccccc3)[C@H](OC(=O)Nc3ccccc3)[C@@H](OC)O[C@@H]2CO)c1`, the z-score was -1.42 (inactive) in test [1]; 10.1 (active) in test [3]; 3.34 (inactive) in test [4]; -1.53 (inactive) in [5]; 1.92 (inactive) in test [6]; 0.213 in test [7]. Further, the z-score in test [8] is -1.12 (inactive); in test [9], -0.593 (inactive); in [10] it was -1.3; in [11] it was -1.97; in test [12] it was 1.18; in test [13], -5.14. The z-score in test [14] is -3.46; in [15], -4.3; in test [16] it was -2.34; in test [17] it was 0.867 (inactive); in test [18] it was -1.2; in test [19], -2.32. In addition, the z-score in test [20] was -4.35 (inactive). This compound displayed a composite z-score in test [2] of 0.253.
Consider `CCCNC(=O)[C@@]1(Sc2ccc(C)cc2)CC(=O)N(C(C)C)[C@@H]1c1ccc(CO)cc1I`, for which the z-score in test [1] was -0.236 (inactive); in test [3] it was 5.82 (inactive); in test [4], 0.424 (inactive); in test [5], 0.0627 (inactive); in test [6], 0.108 (inactive); in test [7], -0.198. Besides, the z-score was 2.46 (inactive) in test [8]; -2.43 (inactive) in [9]; 0.276 in test [10]; 0.505 in test [11]; 0.49 in test [12]; -0.658 in test [13]. In addition, the z-score in test [14] is -2.65; in test [15], -2.09; in [16], 0.632; in test [17], -0.769 (inactive); in [18], -0.919; in test [19] it was -1.02. In addition, the z-score in test [20] was -0.0866 (inactive). For the same compound, in test [2], the composite z-score was -0.0046.
In the case of `CCOC(=O)C[C@H]1[C@H](OC(=O)c2cc3ccccc3oc2=O)[C@@H](NC(=O)c2ccc3ccccc3c2)c2cc(OCCCO)ccc2N1C(=O)Cc1ccc(OC)cc1`, the z-score in test [1] is -0.62 (inactive); in test [3] it was 7.22 (inactive); in [4], 0.935 (inactive); in test [5] it was 0.703 (inactive); in test [6] it was 0.525 (inactive); in test [7], -0.24. For the same compound, the z-score in test [8] was 3.04 (inactive); in [9], 1.01 (inactive); in test [10], 1.94; in test [11], -0.103; in test [12], 0.528; in test [13], -0.425. Further, the z-score in test [14] is 0.226; in test [15] it was 0.0557; in test [16], -0.527; in test [17], 0.06 (inactive); in test [18], -0.229; in [19], 0.0571. Also, the z-score in [20] is 0.379 (inactive). The compound further had a composite z-score in [2] of -0.0479.
As to `NC(=O)NCC#Cc1ccc2c(c1)[C@]1(C(=O)N2)[C@H](C(=O)N2CCN(c3ncccn3)CC2)[C@H]2C(=O)O[C@H](c3ccccc3)[C@H](c3ccccc3)N2[C@@H]1c1ccc(OCCO)cc1`, the z-score was 0.682 (inactive) in test [1]; 5.91 (inactive) in test [3]; 1.66 (inactive) in test [4]; -0.015 (inactive) in test [5]; 0.689 (inactive) in test [6]; -0.24 in [7]. The z-score in test [8] was 1.44 (inactive); in test [9], 1.1 (inactive); in [10] it was 1.12; in test [11] it was 0.0404; in [12], -0.33; in test [13], -1.12. Besides, the z-score was -0.444 in [14]; 0.86 in [15]; -1.95 in test [16]; 1.54 (inactive) in [17]; -0.504 in test [18]; -0.445 in test [19]. Besides, the z-score in [20] was 0.75 (inactive). In addition, the composite z-score in test [2] was 0.309.
With `CCOC(=O)C1=CCN(S(=O)(=O)c2ccc(C)cc2)C1c1ccccc1` (stereo not given), the z-score in [1] was -1.44 (inactive); in test [3] it was 3.1 (inactive); in test [4] it was 0.8 (inactive); in [5] it was -0.451 (inactive); in test [6] it was 0.806 (inactive); in [7], -0.489. For the same compound, the z-score in test [8] is 0.532 (inactive); in test [9] it was -1.38 (inactive); in [10] it was -0.86; in [11] it was -0.973; in test [12], -0.205; in test [13], -0.535. The z-score was -0.455 in [14]; -1.21 in [15]; -1.62 in test [16]; -0.804 (inactive) in test [17]; 0.443 in test [18]; -0.583 in test [19]. The z-score in test [20] is 0.739 (inactive). Moreover, the composite z-score in [2] amounted to 0.121.
As to `C=CCC(OC(C)=O)[C@@H]1[C@@H](N(Cc2cccc3ccccc23)C(=O)Cc2ccc(F)cc2)c2cc(OCCCO)ccc2N1C(=O)c1ccc(-c2ccccc2)cc1` (stereo not given in full), the z-score was 0.341 (inactive) in test [1]; 0.616 (inactive) in test [3]; 0.743 (inactive) in test [4]; -0.402 (inactive) in test [5]; -0.278 (inactive) in [6]; -0.18 in [7]. In addition, the z-score in [8] is 0.227 (inactive); in test [9] it was 0.795 (inactive); in [10] it was 1.77; in [11] it was -0.546; in [12], 0.905; in [13] it was 0.111. For the same compound, the z-score is 0.867 in test [14]; -0.61 in test [15]; 1.35 in test [16]; -0.389 (inactive) in test [17]; -0.104 in test [18]; 0.302 in [19]. Moreover, in test [20], the z-score was 0.736 (inactive). In test [2], this compound gave a composite z-score of 0.0184.
On to `Cc1ccc(S[C@]2(C(=O)NC(C)C)CC(=O)N(C(C)C)[C@@H]2c2ccc(CO)cc2I)cc1`, for which the z-score in test [1] was -0.745 (inactive); in test [3], 4.77 (inactive); in [4], 0.342 (inactive); in test [5], 0.59 (inactive); in test [6], 0.397 (inactive); in [7], 0.293. For the same compound, the z-score is 1.8 (inactive) in test [8]; -1.53 (inactive) in test [9]; -0.227 in [10]; 0.931 in test [11]; -0.134 in test [12]; 0.0096 in [13]. Besides, the z-score is -2.39 in test [14]; -1.38 in test [15]; 1.09 in test [16]; 0.389 (inactive) in test [17]; -0.312 in test [18]; -1.32 in test [19]. Moreover, the z-score in test [20] is -0.0361 (inactive). Moreover, the composite z-score in test [2] turned out to be 0.207.
Consider `CCCCC(=C=CC[C@H](O)c1ccc(OCCO)cc1)C[C@H](O)COCc1ccccc1`, for which the z-score is -0.088 (inactive) in test [1]; 18.2 (active) in test [3]; 3.18 (inactive) in test [4]; 0.871 (inactive) in test [5]; 1.02 (inactive) in [6]; -0.881 in test [7]. For the same compound, the z-score in test [8] was -0.751 (inactive); in [9] it was -0.446 (inactive); in test [10] it was -2.05; in test [11], 0.218; in test [12], 0.516; in [13], 0.528. The z-score in test [14] was -3.3; in [15], -0.565; in [16] it was -0.399; in test [17], -0.379 (inactive); in test [18] it was -0.0821; in test [19], -0.244. Moreover, in test [20], the z-score is 0.449 (inactive). In test [2], this compound came in with a composite z-score of -0.235.
`COCCOC(=O)N1C(=O)[C@@]2(c3cc(C#CC4(O)CCCCCC4)ccc31)[C@H](c1ccc(OCCO)cc1)N1[C@H](c3ccccc3)[C@H](c3ccccc3)OC(=O)[C@H]1[C@@H]2C(=O)Nc1nc2ccccc2s1`: the z-score in [1] is -0.595 (inactive); in [3], 2.53 (inactive); in [4], 2.08 (inactive); in [5], 0.834 (inactive); in [6], 1.53 (inactive); in [7], -0.652. For the same compound, the z-score was 0.549 (inactive) in [8]; 0.131 (inactive) in test [9]; 1.94 in [10]; 0.0809 in test [11]; 0.676 in test [12]; 0.499 in test [13]. The z-score in test [14] was -2.09; in test [15], -2.15; in [16], -3.31; in [17], 1.1 (inactive); in [18], -1.07; in [19] it was -1.46. For the same compound, the z-score in test [20] was 0.813 (inactive). The same compound returned a composite z-score in test [2] of 0.718.
